In PubChem BioAssay (Tox21):
Activity calls are given as the source filed them. Entries that show only a call come without a potency. The call rests on the fitted dose curve.

Assay: G protein-coupled receptor (GPCR) small molecule agonists, calcium flux assay: HEK293 wild type cell line counter screen (AID 1920065)
Summary of the method: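 Tox21 10K compounds, 15 concentrations each in triplicate, pin-transferred in DMSO onto dye-loaded cells; kinetic read at 480/540 nm for 3 min, 1 s intervals.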

C[N+](C)(C)CC(=O)[O-]
Potency: inactive

O=C(O)C(Cl)Cl
Potency: inactive

CNC(=O)O/N=C(\SC)C(=O)N(C)C
Potency: inactive

O=P1(NCCCl)OCCCN1CCCl (stereo not drawn)
Potency: inactive

CCCCCCCCCCCC(=O)O
Potency: inactive

CCNc1nc(NC(C)C)nc(SC)n1
Potency: inactive

CCNCC
Potency: inactive

Nc1ccc(-c2ccc(N)c(N)c2)cc1N
Potency: inactive

C[C@]12C=CC3=C4CCC(=O)C=C4CC[C@H]3[C@@H]1CC[C@@H]2O
Potency: inactive

NC(=S)Nc1ccccc1
Potency: inactive

[CH3][Sn]([CH3])([Cl])[Cl]
Potency: inactive

CC(C)N(C(=O)CCl)c1ccccc1
Potency: inactive

COP(=S)(OC)SCN1C(=O)c2ccccc2C1=O
Potency: inactive

COc1ccc(N)cc1N
Potency: inactive

COc1ccccc1N
Potency: inactive

CCCCCCCC[N+](C)(CCCCCCCC)CCCCCCCC
Potency: inactive

c1ccc2sc(SNC3CCCCC3)nc2c1
Potency: inactive

CCCCn1cc[n+](C)c1C
Potency: inactive

OCCN(CCO)CCO
Potency: inactive

CCc1cccc(CC)c1N(COC)C(=O)CCl
Potency: inactive

CCCC[N+]1(C)CCCC1
Potency: inactive

CN(C)[C@@H]1C(=O)C(C(N)=O)=C(O)[C@@]2(O)C(=O)C3=C(O)c4c(O)cccc4[C@@](C)(O)[C@H]3C[C@@H]12
Potency: inactive

C1CCC2CCCCC2C1 (stereo not drawn)
Potency: inactive

CCCCC1C(=O)NC(=O)N(C2CCCCC2)C1=O (stereo not drawn)
Potency: inactive

C1CCC(NC2CCCCC2)CC1
Potency: inactive

C=CCBr
Potency: inactive

Brc1ccc(Br)cc1
Potency: inactive

ClCC(Cl)(Cl)Cl
Potency: inactive

N#Cc1nn(-c2c(Cl)cc(C(F)(F)F)cc2Cl)c(N)c1S(=O)C(F)(F)F (stereo not drawn)
Potency: inactive

CCCCN(CC)c1c([N+](=O)[O-])cc(C(F)(F)F)cc1[N+](=O)[O-]
Potency: inactive

O=C(Cl)/C=C/C(=O)Cl
Potency: inactive

O=C(O)C(Cl)(Cl)Br
Potency: inactive

CC1CC(CC2CCC(N)C(C)C2)CCC1N (stereo not drawn)
Potency: inactive

CCCC(=O)Cl
Potency: inactive

CC(C)C(C)(N)C#N (stereo not drawn)
Potency: inactive

Nc1ccccc1C(=O)OCCc1ccccc1
Potency: inactive

BrCCBr
Potency: inactive

CC(=O)[C@H]1CC[C@H]2[C@@H]3CC[C@H]4C[C@](C)(O)CC[C@]4(C)[C@H]3CC[C@]12C
Potency: inactive

Oc1ccc(Cl)cc1Cl
Potency: inactive

COc1ccc(C(O)(c2cncnc2)C2CC2)cc1 (stereo not drawn)
Potency: inactive

Nc1ccc(N)cc1
Potency: inactive

CC(C)c1ccc(OP(=O)(Oc2ccc(C(C)C)cc2)Oc2ccc(C(C)C)cc2)cc1
Potency: inactive

C=CC=O
Potency: inactive

N#Cc1cccc(C#N)c1
Potency: inactive

CNC(=O)Oc1ccccc1OC(C)C
Potency: inactive

CC12CC1(C)C(=O)N(c1cc(Cl)cc(Cl)c1)C2=O (stereo not drawn)
Potency: inactive

CCOP(=O)(O)OCC (tested in a mixture with another compound)
Potency: inactive

Clc1cccc(C(Cl)(Cl)Cl)n1
Potency: inactive

[O]=[Cr](=[O])([OH])[O][Cr](=[O])(=[O])[OH]
Potency: inactive

CCCCCCC1CCOC1=O (stereo not drawn)
Potency: inactive

Clc1ccc(C(Cl)(Cl)Cl)cn1
Potency: inactive

BrCCc1ccccc1
Potency: inactive

CCCCCCCCC(=O)NCc1ccc(O)c(OC)c1
Potency: inactive

C[Si](Cn1cncn1)(c1ccc(F)cc1)c1ccc(F)cc1
Potency: inactive

CC(C)(C)c1ccccc1O
Potency: inactive

CCCCCC[n+]1ccccc1
Potency: inactive

CC(C)COC(=O)c1ccccc1C(=O)OCC(C)C
Potency: inactive

O=C(O)CC[N+](=O)[O-]
Potency: inactive
